Screening results as filed in PubChem.
Shown are actives, neighbours in structure and some others; about 6.7% of the full set was active somewhere.
KB-3-1 cytotox: qHTS assay for MDR1-selective chemotherapeutics: Primary screen using the parental adenocarcinoma cell KB-3-1. KB-3-1 viability, CellTiter-Glo ATP luminescence, 72 h. Potency, µM (top dose mostly 46.1 µM), actives largely listed as cytotoxic. 400,000 tested, 1.4% active. AID 1347075, 2019; also: % is scaled to controls: 0 for no effect and ±100 for the full control effect; nearly all actives have a fitted effect of over 60% in size
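KB-3-1 parental drug-naive adenocarcinoma cells in DMEM/10% FBS, incubated 72 h at 37 C with pin-transferred compounds across a concentration series. Viability by CellTiter-Glo luminescence; concentration-response curves fitted after normalization.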
SW480 rereplic: A quantitative high throughput screen for small molecules that induce DNA re-replication in SW480 colon adenocarcinoma cells; SW480 DNA re-replication, Hoechst DNA content imaging, 48 h; Potency, µM (highest dose often 46.1 µM), without a hit: at the top dose re-replication activation, most hits filed as activators; 340,000 tested, 1.8% active; also: % of control where 0% means no effect; nearly all actives have a fitted effect of over 55% in size
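DNA re-replication was detected as more nuclei of elevated Hoechst intensity after 48 hr exposure to compound (23 nL pinned per well of 250 cells).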
PINK1 modulator: A Quantitative High throughput Screen to Identify Chemical Modulators of PINK1 Expression; PINK1 immunofluorescence, high-content cytometry, 24 h; Potency, µM (highest dose often 76.6 µM), for inactives: at the top dose activation (PINK1 increase), most hits filed as activators; 410,000 tested, 0.2% active; active = well fitted activation curve with a large enough effect; inconclusive = small, poorly fitted or top-dose-only effect; cell line not stated here; also: % of control where 0% means no effect; nearly all actives have a fitted effect of over 65% in size
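Stable cell line, 250 cells/well, 12 h attachment; compounds pinned at 5 concentrations, 24 h; CCCP control. Fixed with nuclear dye, primary antibodies 12 h at 10 degrees C, secondary plus cell stain; laser-scanning cytometer read.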
KB-V1 MDR tox: qHTS assay for MDR1-selective chemotherapeutics: Primary screen using the drug-selected MDR subline cells KB-V1 | KB-V1 MDR cells viability, CellTiter-Glo, 72 h | Potency, µM (top dose mostly 46.1 µM), usual class: cytotoxic | 400,000 tested, 3.4% active | AID 1347076, 2019; also: % is scaled to controls: 0 for no effect and ±100 for the full control effect; nearly all actives have a fitted effect of over 60% in size
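qHTS viability screen in drug-selected KB-V1 MDR cells: 72 h compound treatment at 37 degrees C, ATP luminescence end point.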
MCF10A rerep: A quantitative high throughput screen for small molecules that induce DNA re-replication in MCF 10a normal breast cells; Potency, µM (series often up to 46.1 µM), inactives show top-dose activity, positive = re-replication, usual class: activators; MCF 10A DNA re-replication, Hoechst nuclear intensity, 48 h; AID 624296, 2012; 350,000 tested, 2.9% active; also: % of control where 0% means no effect; nearly all actives have a fitted effect of over 50% in size
Starred values were filed as active, the others as inactive; i = inactive; u = inconclusive; x = not tested or not shown; [ ] = remark or other dose. Unless noted, calls follow the shape of the dose curve; as a rule, active = well fitted curve in the direction sought with a large enough effect; inconclusive = small, poorly fitted or top-dose-only effect, or another doubt; inactive = no such curve, though single readings can be large; an effect the other way counts as inactive or inconclusive. Potency is read from the fitted curve at half-maximal effect.

SMILES | KB-3-1 cytotox | SW480 rereplic | PINK1 modulator | KB-V1 MDR tox | MCF10A rerep
Oc1cccc(C(Nc2ccccn2)c2ccc3cccnc3c2O)c1Cl (configuration not stated) | u | x | 0.0% | u | x
Cc1cccc2cc(C#N)c(SCC(=O)N3CC(=O)Nc4ccccc43)nc12 | 0.82µM* | 7.31µM* | 3.7% | u | 0.651µM*
Cc1oc(-c2ccccc2F)nc1CN1CCC(C(=O)NC2CCCCCCC2)CC1 | i | 1.7% | 0.8% | 11.6µM* | 8.3%
Cc1nc2sc(C(=O)c3ccccc3)c(N)c2c(C)c1C | i | 0.8% | 6.0% | u | -2.1%[9.22 µM]
Cc1cccc(C)c1NC(=O)C1(C)CSCC(=O)N1CCc1ccccc1 (configuration not stated) | i | x | x | u | x
Nc1nonc1-n1nnc(C(=O)N/N=C/c2ccc(O)cc2)c1CN1CCCCCC1 | i | -11.5% | 6.8% | i | -14.0%
O=C1c2ccccc2-c2nccnc21 | i | -8.2% | 0.9% | i | -2.5%
Cc1c(C(=O)N(C)C2CCOC2)sc2ncnc(NCC3(c4ccccc4)CCOCC3)c12 (configuration not stated) | x | x | 0.5% | x | x
CCN(CC)c1ccc2c(C)c(Cl)c(=O)oc2c1 | i | u | -0.2% | i | 4.11µM*
O=C(NCCN1Cc2ccccc2OC(c2ccsc2)C1)c1cncs1 (configuration not stated) | x | x | -0.9% | x | x
O=C(CSc1nc2nn(-c3ccccc3)c(=O)c-2c2n1CCCCC2)c1ccc(OC(F)F)cc1 | i | -25.0% | -1.0% | i | 8.1%
CCC(c1ccc(O)cc1)C(CC)c1ccc(O)cc1 (configuration not stated) | i | u | 2.8% | u | u
CCN1CCN(c2ncc3c(n2)CCN(Cc2sccc2C)C3)CC1 | i | x | 5.3% | i | x
C[C@@H]1CN([C@H](C)CO)C(=O)CCCn2nncc2CO[C@H]1CN(C)Cc1cccc(C(=O)O)c1 | i | x | -1.6% | i | x
Cc1ccc(CN2C(=O)C(CC(C)C)Nc3ncnc(N4CCCCC4)c32)cc1 (configuration not stated) | i | x | 15.6% | i | x
CN(C)CCNc1ncnc2ccc(-c3ccc4c(c3)OCO4)cc12 | i | x | x | i | x
COc1cc(NC(=O)N2CCNC2=O)cc(C(=O)Nc2cccc(C(F)(F)F)c2)c1 | 10.3µM* | 5.17µM* | 12.4% | i | 2.06µM*
COc1ccc(OC)c(NC(=O)c2cc(-c3cc(Cl)ccc3O)n[nH]2)c1 | u | u | u | u | 14.6µM*
COc1cc(OC)c(NC(=O)c2cc3ccccc3cc2O)cc1Cl | u | 25.6% | u | u | 20.6µM*
Cc1cc(/C=C2\SC(=S)N(C)C2=O)c(C)n1-c1cccc(O)c1 | u | 17.1% | u | u | 13µM*
O=c1oc2c(O)cccc2cc1-c1nc2ccccc2[nH]1 | 20.6µM* | 3.26µM* | 1.5% | i | u
COc1cc2ncnc(N3CCN(C(=O)Nc4ccc(Oc5ccccc5)cc4)CC3)c2cc1OC | i | x | 1.8% | i | x
Cc1cccc2sc(NC(=O)CCNS(=O)(=O)c3cccc4nonc34)nc12 | u | 4.3% | 1.4% | 23.1µM* | 17.3%
Cc1ccc(-c2nc3ccccc3[nH]2)cc1NC(=O)COc1ccccc1[N+](=O)[O-] | x | x | -1.2% | x | x
CC(C)OC(=O)c1sc2nc(-c3ccccc3)ccc2c1N | i | 5.8µM* | 12.4%[38.3 µM] | i | u
SMILES | KB-3-1 cytotox | SW480 rereplic | PINK1 modulator | KB-V1 MDR tox | MCF10A rerep
CN(C)/N=C/C=C1\CCC/C(=C\c2ccc(F)c(F)c2)C1=O | u | u | -1.0% | u | 14.1µM*
CN(C)CCCN(C(=O)/C=C/c1cccs1)c1nc2c(F)cccc2s1 | u | u | -4.1% | u | 25.9µM*
COc1cccc(/C=N/NC(=O)c2c(C)nc3ccc(Br)cn23)c1O | u | 0.651µM* | 1.5% | i | -12.3%
CC1(C(=O)Nc2cccc3ccccc23)CCN1C(=O)Cc1ccccc1Cl (configuration not stated) | i | x | 1.5% | i | x
CC(=NNC(=S)N1CCCCC1)c1ccccn1 | u | x | 0.7% | u | x
CCCN(CCC)CCCNC(=O)c1cc2c(=O)[nH]c3ccccc3c2s1 | i | u | 2.6% | i | u
Cc1ccc(C(=O)N/N=c2\sc3ccccc3n2C)cc1 | i | 0.651µM* | -1.1% | i | u
Cc1ccc(CNC(=O)C2CCCN2C(=O)Nc2ccc(C)cc2)cc1 (configuration not stated) | i | 3.6% | 0.0% | i | -10.3%
O=C(Nc1ccn(CCCN2CCN(Cc3cccc4ccccc34)CC2)c(=O)n1)OCc1ccccc1 | u | x | 0.5% | 18.4µM* | x
Cc1ccc2nc(N3CCC(C(=O)NC4CCCCC4)CC3)sc2c1 | i | -11.5% | 3.9% | i | 8.5%
CC(C)Oc1ccc(Cl)cc1Nc1nc(NCCO)nc(N2CCCC2)n1 | i | u | -0.9% | u | 23.1µM*
Cc1cccn2c(=O)c3cc(C(=O)NC4CCCC4)c(=N)n(CC4CCCO4)c3nc12 (configuration not stated) | u | u | 3.4% | u | 9.2µM*
c1ccc(-c2nc(-n3nc4ccccc4n3)nc3ccccc23)cc1 | i | 1.4% | 0.1% | i | 3.9%
CC(=O)c1ccc(NC(=O)CCc2c(C)nc3cc(-c4ccc(Cl)cc4)nn3c2C)cc1 | i | x | 0.8% | i | x
CCOC(=O)c1[nH]c(C)c(C(=O)Nc2cccc(Cl)c2C)c1C | 5.8µM* | 11.6µM* | 5.2%[38.3 µM] | 6.51µM* | 8.2µM*
Clc1ccc(CN2CCN(c3ncnc4scc(-c5cccs5)c34)CC2)cc1 | u | -2.5% | 2.0% | 13µM* | u
